According to PubChem BioAssay (Tox21):
Several values for one entry are separate records, joined by “and”; a condition that tells them apart may be missing. Equal values may be shown once. Activity calls are given as the source filed them. Unless noted, calls come from the whole dose curve; as a rule, active = well fitted curve in the direction sought with a large enough effect in the repeat runs; inconclusive = weak or mixed curves; inactive = no such curve, though single readings can be large; an effect the other way counts as inactive or inconclusive.

Legend:
[1] = qHTS assay to identify small molecule antagonists of the thyroid receptor (TR) signaling pathway - cell viability counter screen (AID 743064); note: nearly all actives have a fitted effect of over 50% in size; note: potency is the fitted concentration of half-maximal effect
How it was run: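 GH3.TRE-Luc cells, 4 h pre-plating; cpd + T3 1 nM final; 37 °C 23.5 h; CellTiter-Fluor 30 min; fluorescence read.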

[2] = qHTS assay to identify small molecule antagonists of the thyroid receptor (TR) signaling pathway (AID 743065); note: nearly all actives have a fitted effect of over 55% in size; note: potency is the fitted concentration of half-maximal effect
How it was run: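 GH3.TRE-Luc rat pituitary cells (two TREs driving luciferase) were dosed with compound, then stimulated with 1 nM T3 (final) for 23.5 h at 37 C. ONE-Glo luminescence was the read-out, with CellTiter-Fluor fluorescence as the cytotoxicity counter-screen.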

[3] = system: thyroid hormone receptor (rat, GH3 cells); assay: qHTS assay to identify small molecule agonists of the thyroid receptor (TR) signaling pathway (AID 743066; calls by dose curve)
[4] = target: Estrogen receptor (Homo sapiens) (UniProt P03372); assay: qHTS assay to identify small molecule antagonists of the estrogen receptor alpha (ER-alpha) signaling pathway (AID 743069; active = well fitted curve in the direction sought with a large enough effect in the signal ratio in the repeat runs, not every such curve was filed as active; inconclusive = weak or mixed curves, or effect the other way; inactive = no such curve, though single readings can be large or run the other way; the % refers to the signal ratio; note: potency is the fitted concentration of half-maximal effect)
Estrogen receptor (Homo sapiens), sequence (P03372 whole entry, looked up): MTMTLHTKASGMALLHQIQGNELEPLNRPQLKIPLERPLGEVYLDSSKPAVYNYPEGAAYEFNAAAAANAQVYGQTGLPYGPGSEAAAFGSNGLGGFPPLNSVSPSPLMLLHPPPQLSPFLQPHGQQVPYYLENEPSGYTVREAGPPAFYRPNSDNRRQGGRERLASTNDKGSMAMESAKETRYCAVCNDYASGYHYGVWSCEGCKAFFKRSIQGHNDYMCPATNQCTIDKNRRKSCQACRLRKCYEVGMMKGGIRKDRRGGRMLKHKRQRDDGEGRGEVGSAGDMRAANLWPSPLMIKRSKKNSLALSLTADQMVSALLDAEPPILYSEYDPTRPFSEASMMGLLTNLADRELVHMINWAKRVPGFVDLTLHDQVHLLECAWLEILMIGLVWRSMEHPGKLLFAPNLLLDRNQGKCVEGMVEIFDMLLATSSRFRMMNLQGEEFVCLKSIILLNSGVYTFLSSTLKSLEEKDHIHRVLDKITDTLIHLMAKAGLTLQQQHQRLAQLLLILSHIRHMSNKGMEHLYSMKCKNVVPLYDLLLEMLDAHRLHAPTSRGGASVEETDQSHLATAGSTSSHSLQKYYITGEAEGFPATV
How it was run: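 HEK293 ER-alpha-UAS-bla GripTite cells, held overnight in 2% charcoal-stripped FBS, 5,000 cells/well, preincubated 4 h, then compound plus 17beta-estradiol for 18 h at 37C. Beta-lactamase read by LiveBLAzer B/G FRET substrate, 2 h at room temperature.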

[5] = qHTS assay to identify small molecule antagonists of the estrogen receptor alpha (ER-alpha) signaling pathway - cell viability counter screen (AID 743074; calls by dose curve;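 note: HEK293 cells carrying ER-alpha-UAS-bla reporter stimulated with 17beta-estradiol; nearly all actives have a fitted effect of over 45% in size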; note: potency is the fitted concentration of half-maximal effect)
[6] = target: Estrogen receptor (Homo sapiens) (UniProt P03372); assay: qHTS assay to identify small molecule agonists of the estrogen receptor alpha (ER-alpha) signaling pathway (AID 743075; calls by dose curve)
[7] = target: Estrogen receptor (Homo sapiens) (UniProt P03372); assay: qHTS assay to identify small molecule agonists of the estrogen receptor alpha (ER-alpha) signaling pathway using the BG1 cell line (AID 743079); conditions: BG1Luc4E2 cells, ERE-luciferase agonist, 22 h; activation: at 70.3 µM (top of the series); note: nearly all actives have a fitted effect of over 20% in size; note: potency is the fitted concentration of half-maximal effect
[8] = qHTS assay to identify small molecule antagonists of the estrogen receptor alpha (ER-alpha) signaling pathway using the BG1 cell line (AID 743080; calls by dose curve; note: nearly all actives have a fitted effect of over 25% in size; note: potency is the fitted concentration of half-maximal effect); conditions: BG1Luc4E2 ERE-luciferase antagonist mode, luminescence; activity change, negative = inhibition: at 70.3 µM (top of the series)
How it was run: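 Antagonist mode: compounds in DMSO were pinned onto BG1-Luc-4E2 cells alongside 17beta-estradiol agonist, incubated 21.5 h, and ERE-driven luciferase measured with ONE-Glo. Cytotoxicity was multiplexed using CellTiter-Fluor fluorescence.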

[9] = qHTS assay to identify small molecule antagonists of the estrogen receptor alpha (ER-alpha) signaling pathway using the BG1 cell line - cell viability counter screen (AID 743081);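 note: compound given together with 17beta-estradiol as the ER stimulus; nearly all actives have a fitted effect of over 45% in size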; note: potency is the fitted concentration of half-maximal effect
[10] = target: Aromatase (Homo sapiens) (UniProt P11511); assay: qHTS assay to identify aromatase inhibitors (AID 743083); note: nearly all actives have a fitted effect of over 55% in size; note: potency is the fitted concentration of half-maximal effect
Aromatase (Homo sapiens), sequence (P11511 whole entry, looked up): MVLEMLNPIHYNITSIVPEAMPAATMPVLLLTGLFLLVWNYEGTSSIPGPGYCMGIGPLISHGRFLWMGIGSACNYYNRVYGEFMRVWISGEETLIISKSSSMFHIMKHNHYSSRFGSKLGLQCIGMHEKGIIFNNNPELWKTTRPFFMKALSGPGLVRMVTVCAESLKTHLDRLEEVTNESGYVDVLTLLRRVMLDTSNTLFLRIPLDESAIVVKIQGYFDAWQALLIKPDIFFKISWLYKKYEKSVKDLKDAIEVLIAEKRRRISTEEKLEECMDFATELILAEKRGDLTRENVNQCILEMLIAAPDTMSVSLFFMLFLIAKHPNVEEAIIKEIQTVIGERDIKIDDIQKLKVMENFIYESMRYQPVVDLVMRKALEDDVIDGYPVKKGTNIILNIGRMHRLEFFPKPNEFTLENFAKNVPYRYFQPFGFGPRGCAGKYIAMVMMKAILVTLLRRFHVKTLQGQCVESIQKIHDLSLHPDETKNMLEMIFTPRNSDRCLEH

[11] = qHTS assay to identify aromatase inhibitors - cell viability counter screen (AID 743084);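 note: cells stimulated with testosterone during compound exposure; nearly all actives have a fitted effect of over 55% in size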; note: potency is the fitted concentration of half-maximal effect
[12] = target: Aryl hydrocarbon receptor (Homo sapiens) (UniProt P35869); assay: qHTS assay to identify small molecule that activate the aryl hydrocarbon receptor (AhR) signaling pathway (AID 743085);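 note: HG2L7.5c1 human HepG2 liver cells with stably integrated DRE-driven firefly reporter; nearly all actives have a fitted effect of over 15% in size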
Aryl hydrocarbon receptor (Homo sapiens), sequence (P35869 whole entry, looked up): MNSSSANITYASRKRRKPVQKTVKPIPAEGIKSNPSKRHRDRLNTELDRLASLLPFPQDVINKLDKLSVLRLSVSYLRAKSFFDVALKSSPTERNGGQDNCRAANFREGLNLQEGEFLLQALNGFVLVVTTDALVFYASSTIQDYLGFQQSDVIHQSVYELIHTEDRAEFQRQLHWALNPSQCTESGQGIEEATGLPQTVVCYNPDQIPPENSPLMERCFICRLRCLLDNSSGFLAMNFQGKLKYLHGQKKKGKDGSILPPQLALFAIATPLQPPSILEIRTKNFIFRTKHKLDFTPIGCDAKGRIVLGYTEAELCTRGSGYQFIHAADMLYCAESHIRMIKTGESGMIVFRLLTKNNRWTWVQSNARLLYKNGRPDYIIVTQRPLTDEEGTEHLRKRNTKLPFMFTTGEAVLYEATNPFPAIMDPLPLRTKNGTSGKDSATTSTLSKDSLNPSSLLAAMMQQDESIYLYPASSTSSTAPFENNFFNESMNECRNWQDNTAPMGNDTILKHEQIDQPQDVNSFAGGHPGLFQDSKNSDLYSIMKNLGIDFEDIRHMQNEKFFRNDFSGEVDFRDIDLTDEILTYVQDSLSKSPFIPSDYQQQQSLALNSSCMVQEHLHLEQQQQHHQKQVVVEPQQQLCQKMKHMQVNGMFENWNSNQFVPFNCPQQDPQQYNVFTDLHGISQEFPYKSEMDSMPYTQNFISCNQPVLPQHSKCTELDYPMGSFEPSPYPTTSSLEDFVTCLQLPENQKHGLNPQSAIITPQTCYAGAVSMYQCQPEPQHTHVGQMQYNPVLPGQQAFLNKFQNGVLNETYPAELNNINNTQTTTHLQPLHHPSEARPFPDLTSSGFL
How it was run: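 Luminescence read-out: ONE-Glo reagent, 30 min at room temperature, in HG2L7.5c1 HepG2 reporter cells treated 24 h at 37C. Viability was measured beforehand by CellTiter-Fluor fluorescence after 30 min at 37C.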

[13] = qHTS assay to identify small molecule that activate the aryl hydrocarbon receptor (AhR) signaling pathway - cell viability counter screen (AID 743086); note: nearly all actives have a fitted effect of over 45% in size; note: potency is the fitted concentration of half-maximal effect
How it was run: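 HepG2-AhR-luc (HG2L7.5c1) cells, 4000/well, treated 24 h at 37 C with compound; viability measured as CellTiter-Fluor fluorescence after 30 min in the same wells as the luciferase read.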

[14] = qHTS assay to identify small molecule antagonists of the peroxisome proliferator-activated receptor gamma (PPARg) signaling pathway - cell viability counter screen (AID 743194); note: nearly all actives have a fitted effect of over 55% in size; note: potency is the fitted concentration of half-maximal effect
How it was run: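 Cytotoxicity counter screen in PPARg-bla HEK293H cells, same wells as reporter assay. Compounds plus 50 nM rosiglitazone (final) for 17 h at 37 C, then viability read by CellTiter-Glo luminescence.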

[15] = qHTS assay for small molecule agonists of the antioxidant response element (ARE) signaling pathway (AID 743202; active = well fitted activation curve with a large enough effect in the signal ratio in the repeat runs, not every such curve was filed as active; inconclusive = weak or mixed curves, or effect the other way; inactive = no such curve, though single readings can be large or run the other way; the % refers to the signal ratio)
How it was run: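 ARE-bla HepG2 cells (beta-lactamase reporter under the antioxidant response element), plated 5 hours, then exposed to compounds 16 hours at 37 C. LiveBLAzer B/G FRET substrate added for 2 hours at room temperature; fluorescence intensity read.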

[16] = qHTS assay for small molecule agonists of the antioxidant response element (ARE) signaling pathway - cell viability counter screen (AID 743203; calls by dose curve; note: nearly all actives have a fitted effect of over 55% in size; note: potency is the fitted concentration of half-maximal effect)
How it was run: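 HepG2 cells carrying ARE-driven beta-lactamase; 2,000 cells/well; 5 hrs plating; compound pinned from DMSO; 16 hrs 37C/5% CO2; CellTiter-Glo added; 30 min RT; luminescence.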

[17] = qHTS assay for small molecule activators of the heat shock response signaling pathway - cell viability counter screen (AID 743209); note: nearly all actives have a fitted effect of over 50% in size; note: potency is the fitted concentration of half-maximal effect
How it was run: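 Luminescence from CellTiter-Glo, added after the beta-lactamase FRET read, gave the viability signal. Cells were HSE-bla HeLa treated with DMSO-dissolved compounds for 5 h at 37 C following overnight plating.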

[18] = qHTS assay for small molecule activators of the heat shock response signaling pathway (AID 743210; active = well fitted activation curve with a large enough effect in the signal ratio in the repeat runs, with a control signal flat, not every such curve was filed as active; inconclusive = weak or mixed curves; the % refers to the signal ratio)
How it was run: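 HSE-bla HeLa cells (beta-lactamase reporter under heat shock response elements), plated overnight, then exposed to compounds 5 h at 37 C; LiveBLAzer B/G FRET substrate added, 2.5 h at room temperature, fluorescence intensity read.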

[19] = target: Peroxisome proliferator-activated receptor gamma (Homo sapiens) (UniProt P37231); assay: qHTS assay to identify small molecule agonists of the peroxisome proliferator-activated receptor gamma (PPARg) signaling pathway (AID 743094; active = well fitted activation curve with a large enough effect in the signal ratio in the repeat runs, not every such curve was filed as active; inconclusive = weak or mixed curves, or effect the other way; inactive = no such curve, though single readings can be large or run the other way; the % refers to the signal ratio)
Peroxisome proliferator-activated receptor gamma (Homo sapiens), sequence (P37231 whole entry, looked up): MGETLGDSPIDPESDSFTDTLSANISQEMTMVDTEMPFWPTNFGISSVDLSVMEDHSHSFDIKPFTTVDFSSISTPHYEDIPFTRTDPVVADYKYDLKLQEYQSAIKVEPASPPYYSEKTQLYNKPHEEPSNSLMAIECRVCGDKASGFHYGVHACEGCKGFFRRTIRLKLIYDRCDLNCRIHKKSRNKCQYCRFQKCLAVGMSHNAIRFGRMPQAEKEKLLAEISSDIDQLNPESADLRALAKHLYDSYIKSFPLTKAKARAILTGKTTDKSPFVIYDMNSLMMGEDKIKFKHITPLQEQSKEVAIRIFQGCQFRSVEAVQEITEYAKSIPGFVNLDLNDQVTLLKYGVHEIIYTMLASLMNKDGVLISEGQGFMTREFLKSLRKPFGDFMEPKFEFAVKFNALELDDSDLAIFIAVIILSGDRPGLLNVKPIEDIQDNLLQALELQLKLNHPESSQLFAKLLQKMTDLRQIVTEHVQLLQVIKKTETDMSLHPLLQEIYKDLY
How it was run: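 Beta-lactamase FRET fluorescence was the read-out after a 1 h room-temperature substrate step, following 17 h compound treatment at 37C of HEK293H cells expressing a UAS-driven bla reporter responsive to PPARg.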

[20] = target: Peroxisome proliferator-activated receptor gamma (Homo sapiens) (UniProt P37231); assay: qHTS assay to identify small molecule antagonists of the peroxisome proliferator-activated receptor gamma (PPARg) signaling pathway (AID 743191; calls by dose curve; note: nearly all actives have a fitted effect of over 30% in size; note: potency is the fitted concentration of half-maximal effect)
How it was run: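 GeneBLAzer PPARg UAS-bla HEK293H cells, 5 h post-plating, exposed to compounds 17 h at 37C. LiveBLAzer B/G FRET substrate added for 1 h at room temperature; beta-lactamase reporter read by fluorescence intensity.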

Measured: Potency

CCCSS/C(CCO)=C(\C)N(C=O)Cc1cnc(C)nc1N
active: [1] 26.6 µM | [2] 23.7 µM | [10] 26.6 µM
not listed: [18] | [19] | [20]
inactive: all other assays above

CCc1ccc(O)c(C(C)(C)C)c1
inactive: [3] | [4] | [5] | [8] | [9] | [12] | [13]
active: [1] 54.5 µM | [2] 61.1 µM | [7] 27.3 µM | [10] 68.6 µM

CC(CN(C)C)CN1c2ccccc2CCc2ccccc21 (stereo unspecified)
active: [1] 4.52 µM | [2] 11.4 µM
not listed: [9] | [10] | [11] | [14] | [19] | [20]
inactive: all other assays above

CCN=c1cc2oc3cc(NCC)c(C)cc3c(-c3ccccc3C(=O)OCC)c-2cc1C
active: [1] 1.08 µM and 1.22 µM | [2] 609 nM and 1.09 µM | [4] 48.8 nM [inconclusive] and 155 nM [inconclusive] | [5] 24.5 µM and 21.9 µM | [8] 172 nM and 217 nM | [9] 3.84 µM and 5.45 µM | [10] 193 nM and 137 nM | [11] 1.21 µM and 1.93 µM | [13] 6.83 µM and 7.7 µM | [14] 10.9 µM and 6.92 µM | [16] 60.9 µM and 30.6 µM | [17] 30.8 µM and 19.5 µM
inactive: [3] | [6] | [12]

CCN(CC)CCOC(=O)C1(C2CCCCC2)CCCCC1
active: [1] 26.6 µM | [2] 23.7 µM | [10] 29.8 µM
not listed: [11]
inactive: all other assays above

ClC/C=C\CCl
not listed: [12] | [15] | [17]
inactive: all other assays above

Cc1cn[nH]c1
inactive: all assays above

CC1=C(/C=C/C(C)=C/C=C/C(C)=C/C(=O)Nc2ccc(O)cc2)C(C)(C)CCC1
active: [1] 6.68 µM and 8.85 µM | [2] 5.96 µM and 7.89 µM | [4] 6.01 µM [inhibitor] | [9] 16.8 µM and 62.7 µM | [10] 13.3 µM and 28 µM | [11] 26.6 µM and 28 µM | [13] 28 µM | [20] 71 µM | [16] 44.4 µM | [17] 20 µM and 33.5 µM
inactive: [3] | [6] | [12] | [14]

CCC(=O)OCCc1ccccc1
not listed: [10] | [15] | [17] | [18]
inactive: all other assays above

COC(=O)CC(C)CCC=C(C)C (stereo unspecified)
not listed: [15] | [17] | [18] | [19]
inactive: all other assays above

C(=C/c1ccccc1)/c1ccccc1
not listed: [15] | [19]
inactive: all other assays above

CCCCOC(=O)C(C)CC (stereo unspecified)
not listed: [13] | [17] | [18] | [19] | [20]
inactive: all other assays above

C[C@@]12C(=O)OC(=O)[C@]1(C)C1CCC2O1
active: [1] 2.27 µM | [2] 2.02 µM | [4] 4.06 µM [inconclusive] | [11] 3.59 µM | [13] 0.569 µM | [16] 4.22 µM
inactive: [3] | [6] | [14] | [18]

NC(=O)c1ccccc1N
not listed: [17]
inactive: all other assays above
